# Assay results: PubChem BioAssay (NCI)
# “And” between values parts separate entries of the source, which are not always exact repeats. Equal entries are not always repeated. This is part of a sample that, as a whole, favours compounds with a hit. Of some 83,000 tested, about 20% had one in any assay.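 Method: cells in 96-well plates; compound added at one concentration; 48 h incubation; percent growth measured; values under 10 scored active.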 The source made the active and inactive calls.
# System: MDA-MB-468 breast
# Assay: NCI-60 one-dose screen, 48 h (100 = growth as untreated, 0 = no growth, -100 = all killed)
# Settings: 10 µM unless noted
row,Structure (SMILES),growth
1,Oc1c(C(Nc2ccccc2)c2ccccc2)ccc2cccnc12 (stereo not given),17.8% (inactive)
2,CC1=NC(=S)NC(c2ccccc2)/C1=C1/CC(c2ccccc2O)NN1 (stereo not given),107% (inactive)
3,Cc1ccc(N(CSc2ccc(Cl)cc2)CSc2ccc(Cl)cc2)cc1,91.5% (inactive)
4,O=C(N=Nc1c(O)[nH]c2ccccc12)c1oc2ccccc2c1CN1CCN(c2ccccc2)CC1,-46% (active)
5,Cc1nc(/N=C(N)/N=C(\N)c2cccc(Br)c2)sc1C,32.5% (inactive)
6,Nc1ncnc2c1c(-c1ccc(Oc3ccccc3)cc1)nn2C[C@@H]1SSC[C@@H]1O,-27.7% (active)
7,NC(=O)c1ccc2nc3c(n2c1)C(=O)C(=O)c1ccccc1-3,-57.7% (active)
8,C=C1CCC2C3(C)COC(c4ccccc4)OC3CCC2(C)C1C/C=C1/C(=O)OCC1O (stereo not given),30.6% (inactive)
9,COc1ccc(/C(C#N)=C/c2cc(OC)c(OC)c(OC)c2)cc1,27.6% (inactive)
10,Cn1cc(-c2csc(-c3cn(CCN)c4ccccc34)n2)c2cccnc21,23.2% (inactive)
11,Cc1nc2cc(Nc3nc(Nc4ccc(F)cc4)nc(-c4cccs4)n3)ccc2n1Cc1ccccc1,33.2% (inactive)
12,Cc1oc(-c2ccc(Cl)cc2)nc1/C=C/C(=O)c1ccccc1,95% (inactive)
13,ClCC#CCSc1ncnc2c1ncn2CC#CCCl,-57.2% (active)
14,OC(CSc1ccccc1)CN1CCN(c2cccc(Cl)c2)CC1 (stereo not given),96.8% (inactive)
15,CN1CCCC1=Nc1ccccc1,107% (inactive)
16,COc1ccc(C2=Cc3ccc(OC(C)=O)cc3OC2)cc1,67.4% (inactive)
17,Cc1nc2ccc(C(=O)NCc3cc(C(=O)O)c(C)o3)cc2nc1C,98.7% (inactive)
18,CN1CCN(Cc2ccc(NC(=O)c3cncc(C#Cc4cnc5ccc(OCC(C)(C)O)nn45)c3)cc2C(F)(F)F)CC1,-40.2% (active)
19,COc1cc(Nc2ncc(F)c(Nc3ccc4c(n3)NC(=O)C(C)(C)O4)n2)cc(OC)c1OC,27.7% (inactive)
20,O=C(Nc1ccc(OCc2nnc(-c3ccccc3)o2)c(F)c1)Nc1ccc(Cl)c(C(F)(F)F)c1,1.01% (active)

row,Structure (SMILES),growth
1,COc1ccc(S(=O)(=O)NCCCNc2cc(-c3c(-c4cccc(OC)c4)nc4sccn34)ccn2)cc1,11.3% (inactive)
2,O=C1Cc2cc(O)ccc2O1,103% (inactive)
3,CCN=c1sc2c(n1NC(=O)c1cc3ccc1CCc1ccc(cc1)CC3)C(=O)c1ccccc1C2=O,-33.7% (active)
4,CCN(CC)CCOc1cccc2c1C(=O)c1cccc(OCCN(CC)CC)c1C2=O,8.32% (active)
5,CCCCc1ccc(Nc2ccc(Nc3ccc(CCCC)cc3S(=O)(=O)O)c3c2C(=O)c2ccccc2C3=O)c(S(=O)(=O)O)c1,112% (inactive)
6,C(=C1c2ccccc2-c2ccccc21)c1ccccn1,22.4% (inactive)
7,O=C(Nc1cccc(-n2cc(-c3ccncc3)c(-c3ccc(Cl)c(O)c3)n2)c1)Nc1cc(C(F)(F)F)cc(C(F)(F)F)c1,-23.9% (active)
8,O=C(Nc1ccc2ncnc(Nc3ccc(Oc4cccc(F)c4)c(Cl)c3)c2c1)c1ccc(CN2CCOCC2)cc1,18.8% (inactive)
9,CCN(CC)c1ccc2c(c1)Oc1nc(N)c(C#N)c(N)c1C2Sc1ccc(OC)cc1 (stereo not given),-35.3% (active)
10,Oc1ccc(-c2nc3ccc4[nH]ncc4c3c3c2CCCC3)c(F)c1,18.2% (inactive)
11,N#Cc1cccc(OCc2nc(N)nc(N)c2-c2ccc(Cl)c(Cl)c2)c1,19.3% (inactive)
12,COC(=O)/C=C1/SC(=Nc2ccc(F)cc2)N(CCc2c[nH]c3ccc(O)cc23)C1=O,36% (inactive)
13,C=CCN=c1sc2c(n1NC(=O)c1cc3ccc1CCc1ccc(cc1)CC3)C(=O)c1ccccc1C2=O,-30.1% (active)
14,COc1nccc2c(Sc3ccccc3)nc(N)nc12,112% (inactive)
15,COc1cc(-c2nccc3cc4c(cc23)OCO4)cc(OC)c1OC,-6.2% (active) and 5.32% (active)
16,O=C(O)c1ccc(-n2cc(CNc3cc(F)c(F)c(F)c3)c(-c3cccc(F)c3)n2)cc1,95.4% (inactive)
17,N#Cc1cccc(-c2nc3ccccn3c2NCCN2CCOCC2)c1,111% (inactive)
18,C[C@@H](Nc1cc(F)cc(F)c1)c1cc(C(=O)N(C)C)cc2c(=O)cc(N3CCOCC3)oc12,12.6% (inactive)
19,COC(=O)c1ccc(C(C)C)cc1,110% (inactive)
20,O=C(CCN1CCCC1)Nc1ccc2c(NCCCc3ccccc3)c3ccccc3nc2c1,-38.5% (active)
